For 24 compounds, Potency results are on record in PubChem BioAssay (NCATS).

Common to all, as to experiment: qHTS profiling for inhibitors of Plasmodium falciparum proliferation (AID 504749); also: nearly all actives have a fitted effect of over 60% in size
Holding throughout (conditions): P. falciparum in erythrocytes, SYBR Green DNA, 72 h; series mostly up to 28.7 µM

One assay relates to AA1029. In outline:
(§1)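 SYBR Green fluorescence (ex 485 nm, em 535 nm) reports parasite DNA after 72 h compound exposure of infected red cells at 0.3% parasitemia, 2.5% hematocrit; signal normalized to 0.29 uM artemisinin and vehicle wells.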

The next assay concerns AS120. An outline of the steps: as §1
In the next assay the test system is ATS189. An outline of the steps:
as §1

The subject of the next assay is ATS95. An outline of the steps: as §1
Another assay has as its system C2A. In outline:
as §1

For a further assay, the system named is CP185. An outline of the steps: as §1
Another assay relates to CP191. In outline:
as §1

For the next assay, the system named is CP192. In outline: as §1
For another assay, the system named is CP194. An outline of the steps: as §1
Another assay concerns CP201. In outline:
as §1

SMILES strings stand for the structures. Records with an inconclusive call do not appear. More than one record can exist for a structure, and the calls need not agree. Activity calls are given as the source filed them. Calls follow the shape of the dose curve; as a rule, active = well fitted inhibition curve with a large enough effect; inconclusive = small, poorly fitted or top-dose-only effect; inactive = flat fitted curve, though single readings scatter.
Potency is read from the fitted curve at half-maximal effect.

Regarding `O=[N+]([O-])c1ccccc1`, the Potency entry with AA1029, in the assay with AS120, with ATS189, in the assay on ATS95, with C2A and with CP185 was “inactive” in each case. Further, the Potency result with CP191, in the assay with CP192, in the assay with CP194 and in the assay with CP201 was “inactive” each time.
`CCCCCl`: the Potency entry in the assay with AA1029, in the assay on AS120, with ATS189, in the assay with ATS95, with C2A and in the assay with CP185 was “inactive” throughout. Besides, the Potency result in the assay with CP191, with CP192, with CP194 and in the assay with CP201 was “inactive” each time.
Regarding `C[N+]1(C)CCCCC1COC(=O)C(O)(c1ccccc1)c1ccccc1` (stereo unspecified), the Potency entry with AA1029, in the assay with AS120, in the assay with ATS189, in the assay with ATS95, in the assay with C2A and in the assay on CP185 was “inactive” in each case. For the same compound, the Potency result in the assay with CP191, in the assay with CP192, with CP194 and in the assay on CP201 was “inactive” in each case.
Take `[N-]=[N+]=CC(=O)OCC(N)C(=O)O` (stereo unspecified): the Potency result in the assay with AA1029, in the assay on AS120, with ATS189, with ATS95, in the assay with C2A and in the assay on CP185 was “inactive” each time. In addition, the Potency entry in the assay with CP191, with CP192, with CP194 and in the assay with CP201 was “inactive” in each case.
Regarding `COC1=CC=C2[C@H]3Cc4ccc(OC)c5c4[C@@]2(CCN3C)[C@H]1O5`, the Potency result in the assay with AA1029, in the assay with AS120, in the assay on ATS189, with ATS95, in the assay on C2A and with CP185 was “inactive” in each case. In addition, the Potency result in the assay on CP191, in the assay with CP192, with CP194 and in the assay with CP201 was “inactive” each time.
`S=C(S)N1CCNCC1`: the Potency result with AA1029, in the assay on AS120, with ATS189, with ATS95, in the assay with C2A and in the assay on CP185 was “inactive” each time. Further, the Potency result in the assay on CP191, with CP192, with CP194 and in the assay on CP201 was “inactive” throughout.
In the case of `COc1ccc2c(c1OC)C(=O)OC2C1c2cc3c(cc2CCN1C)OCO3` (stereo unspecified), the Potency entry in the assay on AA1029, in the assay with AS120, in the assay on ATS189, in the assay with ATS95, with C2A and with CP185 was “inactive” throughout. Further, the Potency result in the assay on CP191 is “inactive”.
As to `COC([CH2][Hg])CNC(=O)c1ccccc1OCC(=O)O` (stereo unspecified), the Potency result in the assay with AA1029, with AS120, in the assay with ATS189, in the assay with ATS95, in the assay on C2A and in the assay on CP185 was “inactive” throughout. Also, the Potency result in the assay on CP191, in the assay with CP192, in the assay with CP194 and with CP201 was “inactive” in each case.
In the case of `[O]=[Cd]`, the Potency entry in the assay with AA1029, in the assay on AS120, with ATS189, in the assay on ATS95, in the assay on C2A and in the assay on CP185 was “inactive” throughout. Moreover, the Potency result in the assay on CP191, in the assay on CP192, in the assay with CP194 and in the assay on CP201 was “inactive” throughout.
For `CC(Cc1ccccc1)NC=O` (stereo unspecified), the Potency entry in the assay with AA1029, in the assay with AS120, in the assay with ATS189, with ATS95, with C2A and with CP185 was “inactive” in each case. Also, the Potency result in the assay on CP191, in the assay on CP192, in the assay with CP194 and in the assay with CP201 was “inactive” throughout.
With `O=C1C2CC=CCC2C(=O)N1SC(Cl)(Cl)Cl` (stereo unspecified), the Potency result in the assay on AA1029, in the assay with AS120, in the assay with ATS189, in the assay with ATS95, in the assay on C2A and in the assay on CP185 was “inactive” each time. For the same compound, the Potency entry with CP191, in the assay with CP192, with CP194 and in the assay with CP201 was “inactive” each time.
As to `CC(C)Nc1ccc(Nc2ccccc2)cc1`, the Potency with AA1029 was 7.08 µM (active); in the assay on AS120, 11.2 µM (active); in the assay with ATS189, 5.62 µM (active); in the assay on ATS95, 7.94 µM (active); with C2A, 8.91 µM (active); with CP185, 8.91 µM (active). Also, the Potency was 4.47 µM (active) with CP191, 5.36 µM (active) in the assay on CP192, 3.38 µM (active) in the assay on CP194 and 4.78 µM (active) in the assay on CP201.
Turning to `C=CCN1CC[C@]23c4c5ccc(O)c4O[C@H]2[C@@H](O)C=C[C@H]3[C@H]1C5`, the Potency result in the assay with AA1029, in the assay on AS120, in the assay with ATS189, in the assay with ATS95, in the assay with C2A and in the assay on CP185 was “inactive” throughout. Also, the Potency result in the assay with CP191, in the assay with CP192, with CP194 and in the assay on CP201 was “inactive” throughout.
As to `C=CCN=C=S`, the Potency result in the assay with AA1029, in the assay with AS120, with ATS189, with ATS95, in the assay on C2A and in the assay on CP185 was “inactive” throughout. The Potency result with CP191 is “inactive”.
For `O=[N+]([O-])C(Br)(CO)CO`, the Potency entry in the assay with AA1029, in the assay with AS120, with ATS189, with ATS95, in the assay on C2A and in the assay on CP185 was “inactive” each time. Besides, the Potency result in the assay with CP191, in the assay on CP192, in the assay on CP194 and with CP201 was “inactive” throughout.
As to `O=C(CCl)c1ccc(Oc2ccc(C(=O)CCl)cc2)cc1`, the Potency entry with AA1029, in the assay on AS120, in the assay with ATS189, in the assay with ATS95, in the assay on C2A and in the assay with CP185 was “inactive” in each case. Moreover, the Potency result in the assay on CP191, in the assay on CP192, in the assay on CP194 and with CP201 was “inactive” in each case.
In the case of `C=CCN(C1=NCCN1)c1c(Cl)cccc1Cl`, the Potency result with AA1029, in the assay with AS120, in the assay on ATS189, in the assay with ATS95, in the assay with C2A and with CP185 was “inactive” throughout. Further, the Potency entry in the assay on CP191, in the assay with CP192, in the assay on CP194 and in the assay with CP201 was “inactive” in each case.
As to `CCCCNCC(O)c1ccc(O)cc1` (stereo unspecified), the Potency entry in the assay with AA1029, in the assay on AS120, in the assay with ATS189, in the assay on ATS95, in the assay with C2A and in the assay on CP185 was “inactive” each time. For the same compound, the Potency result in the assay with CP191, with CP192, in the assay with CP194 and in the assay with CP201 was “inactive” each time.
`c1cc2c(c(NC3=NCCN3)c1)CCCC2`: the Potency entry in the assay with AA1029, with AS120, in the assay on ATS189, with ATS95, in the assay with C2A and in the assay on CP185 was “inactive” throughout. In addition, the Potency result with CP191 was “inactive”.
Regarding `Cn1sc(Cl)cc1=O`, the Potency result with AA1029, in the assay on AS120, in the assay on ATS189, in the assay with ATS95, with C2A and in the assay with CP185 was “inactive” each time. Further, the Potency entry in the assay with CP191, in the assay on CP192, in the assay with CP194 and in the assay with CP201 was “inactive” throughout.
Consider `CCOC(=O)c1ccccc1C(=O)OCC`, for which the Potency result with AA1029, in the assay on AS120, in the assay on ATS189, in the assay on ATS95, in the assay on C2A and in the assay on CP185 was “inactive” each time. For the same compound, the Potency entry in the assay on CP191, with CP192, with CP194 and in the assay with CP201 was “inactive” each time.
On to `COc1ccc(OC)c(C(O)C(C)N)c1` (stereo unspecified), for which the Potency entry in the assay with AA1029, in the assay with AS120, with ATS189, in the assay on ATS95, with C2A and with CP185 was “inactive” in each case. Besides, the Potency entry with CP191, with CP192, in the assay with CP194 and in the assay on CP201 was “inactive” in each case.
Take `CC(C)(C)c1cc(O)ccc1O`: the Potency in the assay with AA1029 is 8.91 µM (active) and inactive; with AS120, 8.91 µM (active); in the assay on ATS189, 10 µM (active); in the assay on ATS95 it was 7.94 µM (active); with C2A, 4.47 µM (active); in the assay on CP185 it was 11.2 µM (active) and inactive. Further, the Potency in the assay with CP191 is 11.2 µM (active); with CP194, 16.9 µM (active) and inactive. Moreover, the Potency entry in the assay with CP192 and in the assay on CP201 was “inactive” each time.
For the compound `ClC=C(Cl)Cl`, the Potency result in the assay with AA1029, in the assay on AS120, in the assay on ATS189, with ATS95, with C2A and with CP185 was “inactive” throughout. For the same compound, the Potency result in the assay on CP191, with CP192, in the assay on CP194 and in the assay on CP201 was “inactive” in each case.
